High-throughput results: PubChem BioAssay, National Center for Advancing Translational Sciences (NCATS)
The list is not random: actives were taken first. Their share in the collection is about 11%.
AMA1 RON2 block – qHTS for Inhibitors of AMA1-RON; Towards Development of Antimalarial Drug Lead: Primary Screen; Potency, µM (doses to about 58.2 µM), for the others: top-dose activity change, negative = inhibition, actives largely listed as inhibitors; 360,000 compounds, 0.2% hits; AID 720542, 2013; AlphaScreen AMA1-biotinylated RON2 peptide binding;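 note: 0% = vehicle wells and -100% = peptide control; nearly all actives have a fitted effect of over 45% in size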
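AMA1 (3D7) with his tag at 25 nM final met compounds first, then biotinylated RON2 peptide at 25 nM; detection used donor plus acceptor beads, 10 µg/mL apiece, read by AlphaScreen after 30 min at room temperature.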
Pf growth 48h – Primary qHTS for delayed death inhibitors of the malarial parasite plastid, 48 hour incubation. P. falciparum luciferase growth in erythrocytes, 48 h. Potency, µM (series often up to 28.7 µM), for inactives: at the highest dose activity change, negative = inhibition, hits mostly inhibitors. 310,000 compounds, 5.9% hits
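Luciferase-expressing P. falciparum in infected erythrocytes (2% hematocrit, 0.1% parasitemia final) in RPMI 1640/0.5% Albumax were exposed to compound for 48 hours at 37 C, 5% CO2; growth read as luminescence.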
HCV inhibitor – qHTS Assay for Inhibitors of Hepatitis C Virus (HCV) | AID 651820, 2012 | Huh7.5.1 HCVcc-Cre infection, luciferase reporter, 44 h | 340,000 compounds, 3.4% hits | Potency, µM (titrated, usually from 41.8 µM), for inactives: top-dose activity change, negative = inhibition, usual class: inhibitors
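After 44 h co-culture of compound, cells and HCVcc-Cre (~0.5 moi), substrate is added for 15 min at room temperature and luciferase measured over 15 sec. Cells were seeded at 1,000/well and pre-cultured 4 h.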
Pf growth 96h – Primary qHTS for delayed death inhibitors of the malarial parasite plastid, 96 hour incubation | P. falciparum luciferase reporter growth, 96 h | Potency, µM (doses to about 28.7 µM), inactives show top-dose activity change, negative = inhibition, most hits filed as inhibitors | 320,000 compounds, 6.9% hits | AID 504834, 2011
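P. falciparum expressing integrated firefly luciferase, in erythrocytes at 2% hematocrit, 0.05% parasitemia, incubated with compounds 96 h at 37 C, 5% CO2. Growth inhibition read as loss of luminescence; two-generation exposure targets delayed-death apicoplast inhibitors.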
AmpC no deterg – qHTS Inhibitors of AmpC Beta-Lactamase (assay without detergent). 330,000 compounds, 0.52% hits. Potency, µM (highest dose often 57.1 µM), for inactives: top-dose activity change, negative = inhibition, most hits filed as inhibitors. AID 485341, 2010. P00811. AmpC nitrocefin hydrolysis, absorbance 480 nm, 0.0001% Triton;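 note: plate controls were no compound for no effect and no enzyme for full effect; nearly all actives have a fitted effect of over 20% in size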
Target sequence (P00811 whole entry, looked up): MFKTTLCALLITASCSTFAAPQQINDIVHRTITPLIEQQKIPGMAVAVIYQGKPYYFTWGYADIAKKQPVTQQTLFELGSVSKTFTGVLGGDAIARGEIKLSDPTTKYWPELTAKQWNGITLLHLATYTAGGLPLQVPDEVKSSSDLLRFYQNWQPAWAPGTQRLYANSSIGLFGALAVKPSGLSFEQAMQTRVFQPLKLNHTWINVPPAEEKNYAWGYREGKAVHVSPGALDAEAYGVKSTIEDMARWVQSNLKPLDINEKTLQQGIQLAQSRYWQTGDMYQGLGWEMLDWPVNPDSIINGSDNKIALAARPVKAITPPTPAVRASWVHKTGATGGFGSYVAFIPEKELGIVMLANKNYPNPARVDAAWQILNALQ
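AmpC (5.3 nM in the dispensed reagent) in 20 mM phosphate pH 7.0 with 0.01% (detergent screen) or 0.0001% Triton X-100 was preincubated with compounds for 15 min at room temperature. Nitrocefin was then added from an 800 uM solution, and hydrolysis was followed at 480 nm.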
AmpC detergent – qHTS Inhibitors of AmpC Beta-Lactamase (assay with detergent); P00811; AmpC hydrolysis of nitrocefin, absorbance 480 nm, 0.01% Triton; Potency, µM (highest dose often 114 µM), for the others: at the highest dose activity change, negative = inhibition, usual class: inhibitors; 370,000 compounds, 0.041% hits;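 note: 0% = no-compound wells and -100% = no-enzyme wells; nearly all actives have a fitted effect of over 25% in size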
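20 mM phosphate pH 7.0 + 0.01% (detergent screen) or 0.0001% Triton X-100; 5.3 nM AmpC reagent; cpd preinc 15 min RT; nitrocefin (800 uM stock) to start; A480 q20 s × 4 min; Activity was normalised to no-enzyme and no-compound control wells.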
* marks the source's active call; other numbers are inactive results; ? = inconclusive; · = no result given; [ ] = dose if it differs, or a comment. Calls come from the whole dose curve; as a rule, active = well fitted curve in the direction sought with a large enough effect; inconclusive = small, poorly fitted or top-dose-only effect, or another doubt; inactive = no such curve, though single readings can be large; an effect the other way counts as inactive or inconclusive. Unless noted, % is set by controls: 0 for no effect and ±100 for the full control effect; potency is the fitted concentration of half-maximal effect.

SMILES	AMA1 RON2 block	Pf growth 48h	HCV inhibitor	Pf growth 96h	AmpC no deterg	AmpC detergent
CCN(CC)CCCNC(=O)CSc1nc2nc(C)c(Cc3ccccc3C)c(C)n2n1	·	·	·	·	·	11%
CSc1nc(N)nc2c1ncn2CC(=O)Nc1ccc(C)c(C)c1	4%	·	3.5µM*	·	-13%	·
Cc1cc(=O)nc2c3ccccc3n(C(C)C(=O)Nc3cc(F)ccc3F)n12 (centres undefined)	-3%	?	-18%	10µM*	25%	-6%
CCn1nc(C)c(CN2CCC(C(=O)Nc3cccc(-c4cccc(F)c4)c3)CC2)c1C	9%	10µM*	?	4%	109%	-2%
CCOC(=O)C1CCCN(C(=O)c2ccc3c(c2)N(Cc2ccccc2F)C(=O)c2ccccc2S3=O)C1 (centres undefined)	·	·	·	·	·	-8%
COCCCn1c(SCC(=O)Nc2ccc(F)cc2)nc2c(sc3ccccc32)c1=O	·	·	·	·	·	-5%
CC1(C)S[C@@H]2[C@H](NC(=O)COc3ccccc3)C(=O)N2C1C(=O)OCC1CCCCC1 (some centres undefined)	-3%	·	7%	·	·	·
Cc1ccc(S(=O)(=O)Nc2ccc(O)c(Sc3ncn[nH]3)c2)cc1	31%	-3%	13%	-21%	-31%	10%
Cc1cccc(CSCCNC(=O)C2CCN(S(=O)(=O)Cc3ccccc3)CC2)c1	·	·	·	·	·	21%
CC(C)OC(=O)CSc1nnc(-c2cnccn2)n1Cc1ccco1	-5%	-9%	6%	·	·	-6%
Cc1cc(C)cc(NC(=O)c2ccc3oc(=O)c(S(=O)(=O)c4ccc(F)cc4)cc3c2)c1	·	·	·	·	·	-1%
CCn1c(-c2c[nH]c3ccccc23)n[nH]c1=S	1%	20%	9%	·	-17%	2%
CCOC(=O)/C=c1\s/c(=C\c2c(OCC)ccc3ccccc23)c(=O)n1CC(=O)NCC1CCCO1 (centres undefined)	-14%	12µM*	3.5µM*	·	92%	0%
CCNC(=O)C1CCN(S(=O)(=O)c2ccc3c(c2)CCCN3C(C)=O)CC1	·	·	·	·	·	2%
CCC1CCc2sc(C(=O)NC3CCN(Cc4ccccc4)CC3)cc2C1 (centres undefined)	-27%	?	10µM*	?	-2%	?
C/C(=N/NS(=O)(=O)c1ccccc1)c1c[nH]c2ccccc12	-2%	17%	-1%	?	-7%	?
COc1ccc(C)cc1NC(=O)NCc1cccn1Cc1ccccc1	·	·	·	·	·	23%
O=C(Cc1ccccc1)Nc1nccs1	-6%	38%	-6%	9%	-25%	?
Cc1ccc(-c2cc(C(=O)N3CCN(c4ccccc4O)CC3)c3ccccc3n2)o1	-2%	?	-11%	13µM*	64%	-6%
CC1CC(C)CN(C(=O)Cn2c(=O)oc3cc(S(=O)(=O)N4CCCC4)ccc32)C1 (centres undefined)	-5%	?	8%	12µM*	17%	0%
O=C(CCCN1C(=O)C(c2ccccc2)Oc2cccnc21)NCc1ccccc1F (centres undefined)	-2%	?	-6%	2.1µM*	-8%	-7%
COc1ccc(N(CC(=O)NCc2ccco2)S(=O)(=O)c2ccc(OC)c(OC)c2)cc1	-8%	·	14%	15µM*	24%	-15%
C(=N\c1nc2ccccc2[nH]1)/c1cccs1	-6%	29%	·	10µM*	-1%	-8%
Cc1cc(C)nc(SSc2nc(C)cc(C)n2)n1	13%	?	9%	?	?	79µM*
Fc1ccccc1CN1CCCN(C(=S)Nc2cccc(Cl)c2)C1	25%	9.3µM*	?	-29%	-24%	?
SMILES	AMA1 RON2 block	Pf growth 48h	HCV inhibitor	Pf growth 96h	AmpC no deterg	AmpC detergent
CCOc1ccc(NC(=O)CSc2nnnn2C2CCCC2)cc1	4%	27%	5%	-3%	-27%	?
Cc1cc(=O)oc2cc(OC(C)C(=O)NC3CCCC3)ccc12 (centres undefined)	-9%	-11%	16%	?	-15%	?
COc1cccc(CN2C(=O)C(C)N(C(=O)c3c(F)cccc3F)c3ccccc32)c1 (centres undefined)	-8%	9.3µM*	10µM*	6.6µM*	-6%	5%
Cc1nnc(SCC(=O)NC2CCCC2)n1-c1ccccc1	-4%	5%	11%	-21%	-22%	2%
CC(C)Cn1c(=O)c(C(=O)NCc2ccccn2)c(O)c2ccccc21	10%	12µM*	-2%	-1%	75%	-17%
CCCCOc1ccc(CNC(=O)c2cnc3sc(N4CCC(C)CC4)nn3c2=O)cc1	·	·	·	·	·	11%
O=C(c1ccc([N+](=O)[O-])o1)N1CCN(c2nc3c(F)cc(F)cc3s2)CC1	-7%	1µM*	0.56µM*	0.33µM*	-17%	0%
Cc1cc(C(=O)Nc2ccncc2)c2ccccc2n1	-1%	?	-13%	13µM*	-17%	-9%
Cc1ccccc1OCc1nnc(SCc2cc(=O)[nH]c3ccccc23)n1-c1ccccc1	8%	?	3%	?	-1%	-9%
CC(=O)NC(c1ccc(C)cc1)c1cc(Cl)c2cccnc2c1O (centres undefined)	84%	?	5.6µM*	29%	-15%	-15%
O=c1c2cccc3c2c(nn1-c1ccccc1)-c1ccccc1-3	19%	-3%	?	?	-43%	-6%
CCOc1ccccc1/C=N/Nc1ccnc(=O)[nH]1	99%	?	11µM*	?	-4%	4%
COc1ccccc1NC(=O)Nc1cc(NC(=O)Nc2ccccc2OC)c(C)nc1C	7%	?	-4%	6.6µM*	-14%	?
CCn1nc(C)c(CCN(C)C(=O)Nc2cc(Cl)c(OC)cc2OC)c1C	·	·	·	·	·	16%
CN(C)S(=O)(=O)Oc1ccsc1C(=O)Nc1ccc(Cl)c(Cl)c1	-1%	?	?	?	-18%	2%
CCn1c2ccccc2c2cc(N)ccc21	5%	?	-21%	12µM*	-29%	-5%
